Among the data in PubChem BioAssay (EPA / NIEHS) are AC50 and outcome values, retold here.

The subject of assay [1] is Thyroperoxidase (TPO), gene 54314. As to the kind of experiment: CCTE_Simmons_AUR_rTPO: CCTE's Amplex UltraRed Assay for Thyroperoxidase (TPO) Inhibition, Simmons Lab (AID 2283662; active = hit-call score of the fitted dose curve at least 0.9, where 1 is the maximum;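 note: potency for loss of signal meaning inhibition of peroxidase activity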). In short, it runs like this: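 Rat thyroid microsomes (5 ug protein) with 25 uM Amplex UltraRed and 300 uM H2O2 in 200 mM phosphate buffer, 30 min at 37C in dark; fluorescence 544/590 nm. Eight concentrations, 5 nM–87.5 uM final, 0.5% DMSO, triplicate biological replicates.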

The nature of assay [2]: CEETOX_H295R_MTT_cell_viability: Viability Assessment in the CeeTox HT-H295R MTT Assay (AID 2283718).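 For AC50: curve fitted both ways so AC50 may mark viability loss or gain.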 In short, it runs like this: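 Human H295R adrenal cells, prestimulated 48 h with 10 uM forskolin, were exposed 48 h to chemicals in 0.1% DMSO. Viability was measured in the same wells by MTT (0.5 mg/ml, 4 h, 37 C), absorbance 570/650 nm, as percent of controls.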
Assay [3] is described as follows: CCTE_Simmons_CellTiterGLO_HEK293T: Viability Assessment in CCTE's Assays for Thyroperoxidase (TPO) Inhibition, Simmons Lab (AID 2283665; active = hit-call score of the fitted dose curve at least 0.9, where 1 is the maximum;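 for AC50: cells exposed to compound for 24 h before readout; actives reduce ATP signal below DMSO vehicle meaning cytotoxicity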). In short, it runs like this:
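HEK293T cells in DMEM with 1% FBS, dosed 24 h at 37C with 8 concentrations, 5 nM–87.5 uM final, 0.5% DMSO. ATP measured by CellTiter Glo luminescence; loss of signal vs DMSO, three biological replicates.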
(Cellular ATP, detected with luciferase, serves as a proxy for viable cell number.)

Assay [4] can be described thus: Tanguay_ZF_120hpf_TR_legacy: (Legacy) Oregon State University Tanguay Lab 120 Hour Post-fertilization zebrafish Assay for Touch Response (AID 2283667; active = hit-call score of the fitted dose curve at least 0.9, where 1 is the maximum). In short, it runs like this:
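Tropical 5D wild-type zebrafish embryos statically exposed to 120 hpf at 28°C, sealed and dark-covered, 0.64% DMSO final; touch response scored as present/absent by brightfield microscopy at 120 hpf. Trimethyltin chloride 5 uM positive control; dead embryos not scored.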

Read-out in assay [5]: Cytochrome P450 (CYP24A1_1), CYP24A1 (gene 1591)
Description: LTEA_HepaRG_CYP24A1_1: Life Technologies and Expression Analysis (LTEA) Assay for Cytochrome P450 (CYP24A1_1) using HepaRG (AID 2283671). To be noted: mRNA level, 48 h; actives raise or lower the signal. In short, it runs like this: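 Differentiated human HepaRG cells in serum-free induction medium, exposed 48 h in duplicate to eight half-log concentrations from 100 uM top, 0.5% DMSO. Transcript measured by TaqMan qRT-PCR, normalised to ACTB, GAPDH, POLR2A; bidirectional fitting versus DMSO.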

The nature of assay [6]: CCTE_Padilla_ZF_144hpf_TERATOSCORE: (Legacy) CCTE's 144 Hour Post-fertilization zebrafish Assay Teratoscore, Padilla Lab (AID 2283679).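 For AC50: zebrafish embryos with chorions exposed by immersion from 6-8 hpf to 5 dpf with daily renewal; teratogenicity score from eye scoring of death hatching and malformations at 144 hpf; higher score means more developmental defects relative to DMSO baseline.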 In short, it runs like this:
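Larvae scored by eye at 144 hpf for death, hatching and malformations after a day in clean Hanks'. Before that, daily-renewed exposure at 80 uM (0.4% DMSO, 26C) from roughly 6-8 hpf through 5 dpf, 4 embryos per chemical.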

The nature of assay [7]: Tanguay_ZF_120hpf_ActivityScore_legacy: (Legacy) Oregon State University Tanguay Lab 120 Hour Post-fertilization zebrafish Assay Score for Activity (AID 2283742; active = hit-call score of the fitted dose curve at least 0.9, where 1 is the maximum;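 for AC50: dechorionated Tropical 5D wild-type zebrafish embryos held singly per well; static exposure from 6 hpf until 120 hpf at 28 °C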). In short, it runs like this: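 Dechorionated Tropical 5D embryos, one per well from 6 hpf, statically exposed to 120 hpf at 28 °C in 0.64% DMSO. Mortality and malformations scored binary by brightfield microscopy; activity score combines 18 endpoints, fitted positively versus DMSO.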

A short description of assay [8]: STM_H9_OrnithineISnorm_perc: Stemina devTOX quickPredict H9 human embryonic stem cell (hESC)-based Assay for Ornithine (ORN) Metabolite Biomarker, Normalized (AID 2283712).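 Note: ornithine released into spent medium during last day measured by mass spectrometry.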 In short, it runs like this:
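Undifferentiated H9 hESCs exposed 72 h with daily media and compound renewal; final 24-h conditioned medium analysed by UPLC-HRMS. Ornithine peak area normalised to spiked C13 standard and to median 0.1% DMSO control; viability by CellTiter-Fluor.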

Assay [9] in a line: STM_H9_CystineISnorm_perc: Stemina devTOX quickPredict H9 human embryonic stem cell (hESC)-based Assay for Cystine (CYSS) Metabolite Biomarker, Normalized (AID 2283713). In short, it runs like this:
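Undifferentiated H9 hESCs exposed 72 h, compound and media replaced every 24 h; final 24-h media analysed by UPLC-HRMS. Cystine normalized to C13 spike-in standard and median 0.1% DMSO control.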

Assay [10] can be described thus: STM_H9_OrnCyssISnorm_ratio: Stemina devTOX quickPredict H9 human embryonic stem cell (hESC)-based Assay for Ornithine (ORN):Cystine (CYSS) Ratio (AID 2283714; active = hit-call score of the fitted dose curve at least 0.9, where 1 is the maximum). In short, it runs like this: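 Undifferentiated H9 hESCs exposed 72 h, media and compound replaced every 24 h; final 24-h conditioned media deproteinized and analysed by UPLC-HRMS against C13 spike-ins. Value is the internal-standard-normalized ORN/CYSS ratio versus 0.1% DMSO.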

SMILES strings stand for the structures. “And” between values parts separate entries of the source, which are not always exact repeats. Identical values can stand only once. Records with an inconclusive call do not appear. A structure can be active in one record and inactive in another. The source made the active and inactive calls. Rule for the calls, unless noted: active = hit-call score of the fitted dose curve at least 0.9, where 1 is the maximum; inactive = score below 0.9.

Consider `CCC1(c2ccc(N)cc2)CCC(=O)NC1=O` (configuration not stated), for which the AC50 in [1] is 935 nM (active). The molecule was called inactive in assay [2].

`CCCCCCCCSC(=O)Oc1cc(Cl)nnc1-c1ccccc1`: the AC50 in [1] was 43800 nM (active). Also, the outcome in assay [3] was inactive.

As for `Oc1cccc2cccnc12`, the AC50 in assay [1] is 18.4 µM (active) and 15.9 µM (active); in assay [3] it was 15.8 µM (active) and 53.8 µM (active); in assay [6] it was 4.78 µM (active); in [7], 39.6 µM (active). Besides, the result in assay [4] and in [5] was inactive.

On to `O=C(Nc1ccc2[nH]ccc2c1)c1cc2cc(F)ccc2n1Cc1cccc(F)c1`, for which the AC50 in assay [1] is 1620 nM (active); in [3], 753 nM (active); in assay [8] it was 3.5 µM (active); in [9], 1.27 µM (active); in assay [10] it was 1.28 µM (active). The outcome in [4], in [2] and in assay [7] was inactive.

Consider `Cc1ccc(N)cc1Cl`, for which the AC50 is 10.9 nM (active) in assay [1] and 18400 nM (active) in assay [3].

For the molecule `c1cc[c]([Hg][c]2ccccc2)cc1`, in assay [2], the AC50 was 24.7 µM (active).

`O=C(Cc1ccccc1)c1ccccc1`: in assay [2], the molecule was classed as inactive.

Regarding `C[C@]12CCC(=O)C[C@@H]1CC[C@@H]1[C@@H]2CC[C@]2(C)[C@@H](O)CC[C@@H]12`, the molecule was classed as inactive in assay [4], in assay [2] and in assay [7]. Further, the AC50 in assay [6] is 11.6 µM (active).

For the molecule `Nc1ccc(-c2ccc(N)c(Cl)c2)cc1Cl`, the molecule was called inactive in assay [2].

Regarding `CCCCCCCCC(=O)NCc1ccc(O)c(OC)c1`, the molecule was called inactive in [2].

For `ClCC(Cl)CCl`, the molecule was called inactive in [6], in assay [8], in [9], in assay [10] and in assay [7].

For the molecule `C=CC(=O)N(C)C`, the call in assay [2] was inactive.

Take `O=C1C2(Cl)C3(Cl)C4(Cl)C(Cl)(Cl)C5(Cl)C3(Cl)C1(Cl)C5(Cl)C24Cl` (configuration not stated): the AC50 in [4] is 34.8 µM (active); in assay [6], 3.4 µM (active); in [7], 71 µM (active).

With `C=C(C)C(=O)[O][Sn]([CH2]CCC)([CH2]CCC)[CH2]CCC`, the molecule was classed as inactive in assay [4]. Also, the AC50 was 0.0483 µM (active) in [6]; 0.494 µM (active) in [8]; 0.266 µM (active) in [9]; 0.441 µM (active) in assay [10]; 1.54 µM (active) in assay [7].

For the molecule `CN(C)N=O`, the outcome in assay [4], in assay [6] and in assay [7] was inactive.

Take `CC(C)OC(=O)Nc1ccccc1`: the AC50 in assay [2] was 2.64 µM (active).

As to `CCC(=O)C(CC(C)N(C)C)(c1ccccc1)c1ccccc1` (configuration not stated), the AC50 in assay [4] was 39 µM (active). The molecule was classed as inactive in assay [7].

In the case of `CC(=O)[O][Hg][c]1ccccc1`, the molecule was classed as inactive in [4]. Also, the AC50 in assay [6] was 0.066 µM (active); in assay [8] it was 0.476 µM (active); in assay [9] it was 0.287 µM (active); in assay [10] it was 0.311 µM (active); in assay [7], 0.111 µM (active).

`O=c1[nH]c(=O)[nH]c(=O)[nH]1`: the call in assay [4], in assay [6] and in assay [7] was inactive.

Take `CCN1CCC2(CC1)COc1cc3c(cc12)N(C(=O)c1ccc(-c2ccc(-c4nnc(C)o4)cc2C)cc1)CC3`: the molecule was classed as inactive in [4], in assay [6] and in [7]. Also, the AC50 is 54 µM (active) in assay [6], 8.53 µM (active) in [8], 3.56 µM (active) in [9] and 7.61 µM (active) in assay [10].

Turning to `C1CCC(NC2CCCCC2)CC1`, the outcome in [2] was inactive.

Consider `ClC1(Cl)C2(Cl)C3(Cl)C4(Cl)C(Cl)(Cl)C5(Cl)C3(Cl)C1(Cl)C5(Cl)C24Cl` (configuration not stated), for which the molecule was called inactive in assay [4], in assay [5], in [8], in assay [9] and in assay [7]. In [10], the AC50 was 0.346 µM (active).

Consider `C[C@]12CC[C@H](O)CC1=CC[C@@H]1[C@@H]2CC[C@]2(C)C(=O)CC[C@@H]12`, for which, in [2], the result was inactive.

For the molecule `C=CC(=O)OCCCCCC(C)C`, the molecule was classed as inactive in assay [4] and in assay [7].

Consider `O=C(OC1CCCCC1)c1ccccc1C(=O)OC1CCCCC1`, for which the AC50 in [2] was 28.6 µM (active).

Consider `ClC(Cl)=C(Cl)C(Cl)=C(Cl)Cl`, for which the molecule was called inactive in assay [2].

On to `C(=NC1CCCCC1)=NC1CCCCC1`, for which the molecule was classed as inactive in [2].

Turning to `Cn1sc(Cl)cc1=O`, the AC50 in assay [6] was 14.9 µM (active); in assay [7] it was 39.8 µM (active). In addition, the outcome in [2] was inactive.

With `CC(C)(OO)c1ccccc1`, the result in [7] was inactive.

Turning to `O=[N+]([O-])c1ccc(O)c([N+](=O)[O-])c1`, the values for the AC50 in assay [6], in [9] and in [7] were 4.96 µM (active), 31.1 µM (active) and 29.6 µM (active), respectively. Moreover, the outcome in [8] and in [10] was inactive.

Consider `CCOP(=S)(OCC)SCCS(=O)(=O)CC`, for which, in [2], the outcome was inactive.

`COc1cc(-c2ccc(N)c(OC)c2)ccc1N`: the result in assay [4], in assay [2] and in [7] was inactive. Moreover, the AC50 in [6] was 52.6 µM (active) and 79.3 µM (active); in assay [7], 3.57 µM (active).

In the case of `Fc1ccc(C2(Cn3cncn3)OC2c2ccccc2Cl)cc1` (configuration not stated), the result in assay [2] was inactive.

On to `CN(CCCC(=O)c1cccnc1)N=O`, for which the result in assay [2] was inactive.

`C[C@@H]1C[C@@H]([C@H](O)CC2CC(=O)NC(=O)C2)C(=O)[C@@H](C)C1`: the AC50 in assay [6] is 6 µM (active); in assay [8], 4.59 µM (active); in [9], 0.92 µM (active); in assay [10], 2.9 µM (active); in assay [7] it was 17.9 µM (active). The outcome in [2] was inactive.

As to `Oc1ccc(-c2ccccc2)cc1`, the molecule was classed as inactive in assay [2].

As a reminder, the AC50 is the concentration at which the activity in the assay is half-maximal.
